# Laboratory results published in PubChem BioAssay (NCI).
# The panel holds about 79,000 compounds, 15% with a hit somewhere; the sample as a whole holds those more often. A number with no mark means an inactive call. Calls of active or inactive are those of the source. Cut-off read from the data, not from the text of the source: active = growth inhibition above about 70%; inactive = the rest.
# Assay: NCI Yeast Anticancer Drug Screen. Data for the mec2-1 strain (AID 157)
# Settings: S. cerevisiae mec2-1 strain, at 50.0 µM, hits give high values
# Method in brief: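 Readout is yeast growth inhibition, normalised to vehicle-treated controls, in the mec2-1 strain exposed to compound.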
row,Compound,growth inhibition
1,O=C(O)c1ccccc1C(=O)Nc1ccc2ccccc2c1,-4.6%
2,O=[N+]([O-])c1ccc(N/N=C2\CCC3CC23)c([N+](=O)[O-])c1 (stereo not given),-15.2%
3,CCOC(=O)c1c(C)[nH]c(-c2csc(N)n2)c1C,-1.65%
4,Cc1cccc(C)c1C,-5%
5,Cc1cc(N)c(N=Cc2ccccc2[N+](=O)[O-])cc1C,11.5%
6,CN(C)Cc1cccc(C(F)(F)F)c1C(O)c1ccccc1 (stereo not given),-10.2%
7,Nc1ccc2cc(S(=O)(=O)O)cc(S(=O)(=O)O)c2c1,-5.2%
8,Nc1nc2c(nnn2-c2ccc(Cl)cc2)c(=O)[nH]1,-4.15%
9,C(=C\C1OCCO1)/c1ccccc1,0.45%
10,COc1cccc2c1CCC1=CC(=O)CCC12C (stereo not given),5.5%
11,O=C(NC(=O)c1c(F)cccc1F)Nc1ccc(Cl)nc1,5.95%
12,CC1=C/C(=N/Nc2ccc([N+](=O)[O-])cc2[N+](=O)[O-])CC(C)(C)C1,-27.2%
13,COC1(OC)CC2C(=O)N(Cc3ccccc3)C1C(S(=O)(=O)c1ccccc1)C2C(C)S(=O)(=O)c1ccccc1 (stereo not given),-0.55%
14,CC(=O)N/C(=C\c1ccccc1)C(N)=O,12.9%
15,CCCn1cnc2c(SCC(=O)O)nc(N)nc21,-18.9%
16,c1ccc(-c2ccc3c4ccccc4ccn23)cc1,-4.1%
17,O=S(=O)(Nc1ncccn1)c1ccc(N=NSC2=NC=NC3=NC=NC32)cc1 (stereo not given),17.4%
18,CC[CH2][Sn]([CH2]CC)([O]C(=O)c1cccnc1SC)[O][Sn]([CH2]CC)([CH2]CC)[O]C(=O)c1cccnc1SC,90% (active)
19,CC(=O)c1cccc(NC(=O)Nc2cccc(O)c2)c1,19.9%
20,C#CCN(Cc1ccc2nc(-c3ccccc3)c(Cl)nc2c1)c1ccc(Cl)c(Cl)c1,-6.4%

row,Compound,growth inhibition
1,O=C(NCC1(O)CCCCC1)c1ccccc1,-14.2%
2,NC(CCC(N)C(=O)O)C(=O)O (stereo not given),-20.6%
3,COc1cc(CSCC(=O)O)ccc1O,7.15%
4,O=c1[nH]c2nc3ccccc3c(=O)n2/c1=C/c1ccc(Cl)cc1,18.2%
5,C=CC1=C(C)C2=NC1=CC1=NC(=CC3=C(C)C4=C(O)C(C(=O)OC)C(=C5NC(=C2)C(C)C5CCC(=O)OC/C=C(\C)CCCC(C)CCCC(C)CCCC(C)C)C4=N3)C(CC)=C1C (stereo not given),-33.4%
6,NC(N)=NC(=O)c1ccccc1,-12.2%
7,CC(=O)Nc1ccc(C(=O)NN2C(=O)C(Cl)C2c2ccc(Cl)cc2)cc1 (stereo not given),-32.3%
8,COc1cc([N+](=O)[O-])cc(C=O)c1O,28.4%
9,O=C(O)C1CCCCC1C(=O)Nc1nc2ccccc2[nH]1 (stereo not given),-17.1%
10,CSc1nc2nc[nH]c(=O)c2[nH]1,-11.6%
11,CCSC(OC(C)=O)C(Nc1ccc([N+](=O)[O-])cc1[N+](=O)[O-])C(OC(C)=O)C(OC(C)=O)C(COC(C)=O)OC(C)=O (stereo not given),10.8%
12,CC(C)N(CCN1CCCCC1)c1ccccn1,18.2%
13,CN(C)c1ccc(N=Nc2ccc(S(=O)(=O)O)cc2)cc1.CN(C)c1ccc(N=Nc2ccc(S(=O)(=O)O)cc2)cc1.[NH-]C1CCCCC1[NH-].[Pt+2],7.1%
14,COC(=O)C1CSC(C)(C)N1 (stereo not given),-8.55%
15,O=C(Oc1c(Br)cc(Br)cc1C(=O)Oc1ccccc1)C(=O)Oc1c(Br)cc(Br)cc1C(=O)Oc1ccccc1,23.9%
16,ClCC1COC(CCc2ccccc2)O1 (stereo not given),-3.5%
17,COc1ccc(C(C)c2cc(OC)c(OC)cc2OC)cc1 (stereo not given),10.8%
18,COc1cc(CCCCC(=O)O)cc(Br)c1OC,-1.95%
19,CC1CN1C(=O)Nc1cccc2c(NC(=O)N3CC3C)cccc12 (stereo not given),-12.4%
20,Nc1ccc(S(=O)(=O)/N=C(\NS(=O)(=O)c2ccc(N)cc2)c2ccccc2)cc1,0.65%

# Assay: NCI Yeast Anticancer Drug Screen. Data for the sgs1 mgt1 strain (AID 161);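 note: 0% = growth of cultures given vehicle only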
# Settings: S. cerevisiae sgs1 mgt1 strain, at 50.0 µM, hits give high values
# Method in brief: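 Compounds are added to genetically altered yeast, and growth is compared with cultures given vehicle alone to give percent inhibition.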
row,Compound,growth inhibition
1,O=C(O)c1ccccc1C(=O)Nc1ccc2ccccc2c1,5%
2,O=[N+]([O-])c1ccc(N/N=C2\CCC3CC23)c([N+](=O)[O-])c1 (stereo not given),-2.15%
3,CCOC(=O)c1c(C)[nH]c(-c2csc(N)n2)c1C,21.4%
4,Cc1cccc(C)c1C,9.85%
5,Cc1cc(N)c(N=Cc2ccccc2[N+](=O)[O-])cc1C,39.8%
6,CN(C)Cc1cccc(C(F)(F)F)c1C(O)c1ccccc1 (stereo not given),-5.3%
7,Nc1ccc2cc(S(=O)(=O)O)cc(S(=O)(=O)O)c2c1,6.6%
8,Nc1nc2c(nnn2-c2ccc(Cl)cc2)c(=O)[nH]1,-5.85%
9,C(=C\C1OCCO1)/c1ccccc1,7.25%
10,COc1cccc2c1CCC1=CC(=O)CCC12C (stereo not given),17.9%
11,O=C(NC(=O)c1c(F)cccc1F)Nc1ccc(Cl)nc1,-0.2%
12,CC1=C/C(=N/Nc2ccc([N+](=O)[O-])cc2[N+](=O)[O-])CC(C)(C)C1,18.4%
13,COC1(OC)CC2C(=O)N(Cc3ccccc3)C1C(S(=O)(=O)c1ccccc1)C2C(C)S(=O)(=O)c1ccccc1 (stereo not given),-24%
14,CC(=O)N/C(=C\c1ccccc1)C(N)=O,1.2%
15,CCCn1cnc2c(SCC(=O)O)nc(N)nc21,-24.4%
16,c1ccc(-c2ccc3c4ccccc4ccn23)cc1,8.9%
17,O=S(=O)(Nc1ncccn1)c1ccc(N=NSC2=NC=NC3=NC=NC32)cc1 (stereo not given),20.5%
18,CC[CH2][Sn]([CH2]CC)([O]C(=O)c1cccnc1SC)[O][Sn]([CH2]CC)([CH2]CC)[O]C(=O)c1cccnc1SC,90.8% (active)
19,CC(=O)c1cccc(NC(=O)Nc2cccc(O)c2)c1,-5.35%
20,C#CCN(Cc1ccc2nc(-c3ccccc3)c(Cl)nc2c1)c1ccc(Cl)c(Cl)c1,-2.25%

row,Compound,growth inhibition
1,O=C(NCC1(O)CCCCC1)c1ccccc1,-5.55%
2,NC(CCC(N)C(=O)O)C(=O)O (stereo not given),-25.2%
3,COc1cc(CSCC(=O)O)ccc1O,10.3%
4,O=c1[nH]c2nc3ccccc3c(=O)n2/c1=C/c1ccc(Cl)cc1,43.4%
5,C=CC1=C(C)C2=NC1=CC1=NC(=CC3=C(C)C4=C(O)C(C(=O)OC)C(=C5NC(=C2)C(C)C5CCC(=O)OC/C=C(\C)CCCC(C)CCCC(C)CCCC(C)C)C4=N3)C(CC)=C1C (stereo not given),-49.8%
6,NC(N)=NC(=O)c1ccccc1,-9.55%
7,CC(=O)Nc1ccc(C(=O)NN2C(=O)C(Cl)C2c2ccc(Cl)cc2)cc1 (stereo not given),-42.8%
8,COc1cc([N+](=O)[O-])cc(C=O)c1O,0.7%
9,O=C(O)C1CCCCC1C(=O)Nc1nc2ccccc2[nH]1 (stereo not given),-12.7%
10,CSc1nc2nc[nH]c(=O)c2[nH]1,-5.75%
11,CCSC(OC(C)=O)C(Nc1ccc([N+](=O)[O-])cc1[N+](=O)[O-])C(OC(C)=O)C(OC(C)=O)C(COC(C)=O)OC(C)=O (stereo not given),6.2%
12,CC(C)N(CCN1CCCCC1)c1ccccn1,7.2%
13,CN(C)c1ccc(N=Nc2ccc(S(=O)(=O)O)cc2)cc1.CN(C)c1ccc(N=Nc2ccc(S(=O)(=O)O)cc2)cc1.[NH-]C1CCCCC1[NH-].[Pt+2],10.3%
14,COC(=O)C1CSC(C)(C)N1 (stereo not given),-1.5%
15,O=C(Oc1c(Br)cc(Br)cc1C(=O)Oc1ccccc1)C(=O)Oc1c(Br)cc(Br)cc1C(=O)Oc1ccccc1,19.9%
16,ClCC1COC(CCc2ccccc2)O1 (stereo not given),-10.9%
17,COc1ccc(C(C)c2cc(OC)c(OC)cc2OC)cc1 (stereo not given),25.6%
18,COc1cc(CCCCC(=O)O)cc(Br)c1OC,4.9%
19,CC1CN1C(=O)Nc1cccc2c(NC(=O)N3CC3C)cccc12 (stereo not given),-8.85%
20,Nc1ccc(S(=O)(=O)/N=C(\NS(=O)(=O)c2ccc(N)cc2)c2ccccc2)cc1,12.2%
